Laboratory results taken from PubChem BioAssay (NCATS).
Records with an inconclusive call do not appear. Active and inactive are the calls of the source. The call rests on the fitted dose curve; in most records, active means well fitted curve in the direction sought with a large enough effect; inconclusive means small, poorly fitted or top-dose-only effect, or another doubt; inactive means no such curve, though single readings can be large; an effect the other way counts as inactive or inconclusive. Non-standard residues stand in square brackets, D forms with d. Residues, ends and D or L forms follow the SMILES beside them. *: point of attachment. Nva = CCC[C@H](N)C(=O)O; Cbz = O=C(OCc1ccccc1)*

Assays:
[1] = qHTS of pediatric cancer cell lines to identify multiple opportunities for drug repurposing: Primary screen for A673 cells (AID 1347092); further: nearly all actives have a fitted effect of over 45% in size; on activity change, negative = cytotoxic: on the % scale 0 is the no-effect control and ±100 the full control effect
Summary of the method: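 Luminescence from CellTiter-Glo, taken after 15 min at room temperature, served as the proxy for metabolically active cells following 48 h treatment. Both potency and efficacy were taken from curves fitted to the titration data.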

[2] = qHTS of pediatric cancer cell lines to identify multiple opportunities for drug repurposing: Primary screen for SK-N-MC cells (AID 1347093);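 on activity change, negative = cytotoxic: series mostly up to about 46 µM; plate controls were DMSO neutral control for no effect and bortezomib for full effect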
Summary of the method: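 Metabolically active cells were quantified by ATP-dependent luminescence (CellTiter-Glo, 15 min at room temperature) following 48 h treatment. Cells had been plated at 500-1,000 per well and settled for 5 h beforehand.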

[3] = qHTS of pediatric cancer cell lines to identify multiple opportunities for drug repurposing: Primary screen for BT-37 cells (AID 1347094);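 on activity change, negative = cytotoxic: series mostly up to about 57 µM; plate controls were DMSO for no effect and bortezomib for full effect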
Summary of the method: (§1)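 Cells plated at 500-1,000/well in growth medium, compounds added after 5 h. MIPE tested at 11 points (from 0.78 nM), NPC at 8 points (from 0.59 nM). CellTiter-Glo luminescence after 48 h; concentration-response curves from primary screen.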

[4] = qHTS of pediatric cancer cell lines to identify multiple opportunities for drug repurposing: Primary screen for NB-EBc1 cells (AID 1347095);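 on activity change, negative = cytotoxic: plate controls were DMSO neutral control for no effect and bortezomib for full effect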
Summary of the method: as §1

[5] = qHTS of pediatric cancer cell lines to identify multiple opportunities for drug repurposing: Primary screen for U-2 OS cells (AID 1347096); further: nearly all actives have a fitted effect of over 50% in size;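 on activity change, negative = cytotoxic: plate controls were DMSO wells for no effect and bortezomib positive control wells for full effect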
Summary of the method: (§2)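 Viability after 48 h compound treatment at 37C, 500-1,000 cells/well, read as ATP luminescence with CellTiter-Glo. Primary screens used 11-point (MIPE, 0.78 nM-46 µM) or 8-point (NPC, 0.59 nM-46 µM) final concentrations; follow-up screens used 11-point dilutions.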

[6] = qHTS of pediatric cancer cell lines to identify multiple opportunities for drug repurposing: Primary screen for Saos-2 cells (AID 1347097); further: nearly all actives have a fitted effect of over 40% in size; on activity change, negative = cytotoxic: on the % scale 0 is the no-effect control and ±100 the full control effect
Summary of the method: as §1

[7] = qHTS of pediatric cancer cell lines to identify multiple opportunities for drug repurposing: Primary screen for SK-N-SH cells (AID 1347098); further: nearly all actives have a fitted effect of over 65% in size;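 on activity change, negative = cytotoxic: DMSO served as neutral control and bortezomib at 2.3 µM as positive control; on the % scale 0 is the no-effect control and ±100 the full control effect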
Summary of the method: (§3)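 Cells (500-1,000/well) rested 5 h, then received compounds for 48 h; metabolically active cells were measured by CellTiter-Glo luminescence. Final concentrations spanned up to 46 µM (MIPE, 11-point) or 0.59 nM-46 µM (NPC, 8-point) in primary screens, 11-point in follow-ups.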

[8] = qHTS of pediatric cancer cell lines to identify multiple opportunities for drug repurposing: Primary screen for LAN-5 cells (AID 1347100);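 on activity change, negative = cytotoxic: plate controls were DMSO neutral control for no effect and bortezomib positive control for full effect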
Summary of the method: as §2

[9] = qHTS of pediatric cancer cell lines to identify multiple opportunities for drug repurposing: Primary screen for BT-12 cells (AID 1347101); further: nearly all actives have a fitted effect of over 25% in size;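 on activity change, negative = cytotoxic: plate controls were DMSO for no effect and bortezomib positive control for full effect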
Summary of the method: as §3

[10] = qHTS of pediatric cancer cell lines to identify multiple opportunities for drug repurposing: Primary screen for NB1643 cells (AID 1347099); further: nearly all actives have a fitted effect of over 50% in size;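 on activity change, negative = cytotoxic: plate controls were DMSO neutral control for no effect and bortezomib positive control for full effect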
Summary of the method: as §1
Potency means the concentration at half of the fitted maximal effect.

COc1ccc2cc([S+]([O-])Cc3ncc(C)c(OC)c3C)nc2c1
inactive: Potency [1] | Potency [2] | Potency [3] | Potency [4] | Potency [5] | Potency [6] | Potency [7] | Potency [8] | Potency [9]

CCC[C@@H](C=O)NC(=O)[C@H](CC(C)C)NC(=O)[C@H](CC(C)C)NC(=O)OCc1ccccc1 (Cbz-Leu-Leu-[Nva]-aldehyde)
active: Potency [1] 0.59 µM | Potency [2] 0.105 µM | Potency [3] 1.22 µM | Potency [4] 0.372 µM | Potency [5] 2.35 µM | Potency [6] 1.18 µM | Potency [7] 1.36 µM | Potency [8] 0.935 µM | Potency [9] 2.17 µM

C[C@H](CCC(=O)O)[C@H]1CCC2C3C[C@H](O)[C@@H]4C[C@H](O)CC[C@]4(C)C3CC[C@@]21C (stereo not given in full)
inactive: Potency [1] | Potency [2] | Potency [3] | Potency [4] | Potency [5] | Potency [6] | Potency [7] | Potency [9]

O=C(CN1C(=O)C2(CCCC2)NC[C@H]1c1cc(F)cc(F)c1)Nc1ccc2c(c1)C[C@@]1(C2)C(=O)Nc2ncccc21
inactive: Potency [1] | Potency [2] | Potency [3] | Potency [4] | Potency [5] | Potency [6] | Potency [7] | Potency [10] | Potency [8] | Potency [9]

NC(=O)c1ncn([C@@H]2O[C@H](CO)[C@@H](O)[C@@H]2O)c1O
inactive: Potency [1] | Potency [2] | Potency [3] | Potency [4] | Potency [5] | Potency [6] | Potency [7] | Potency [10] | Potency [9]

CN[C@H](CC(C)C)C(=O)N[C@H]1C(=O)N[C@@H](CC(N)=O)C(=O)N[C@@H]2C(=O)N[C@H]3C(=O)N[C@H](C(=O)N[C@H](C(=O)O)c4cc(O)cc(O)c4-c4cc3ccc4O)[C@H](O)c3ccc(c(Cl)c3)Oc3cc2cc(c3O[C@@H]2O[C@H](CO)[C@@H](O)[C@H](O)[C@@H]2O[C@H]2C[C@](C)(N)[C@H](O)[C@H](C)O2)Oc2ccc(cc2Cl)[C@H]1O
inactive: Potency [1] | Potency [2] | Potency [3] | Potency [4] | Potency [5] | Potency [6] | Potency [7] | Potency [8] | Potency [9]

O=[N+]([O-])c1cn2c(n1)OC[C@@H](OCc1ccc(OC(F)(F)F)cc1)C2
inactive: Potency [1] | Potency [2] | Potency [3] | Potency [4] | Potency [5] | Potency [6] | Potency [10]

N=c1ccn2c(n1)O[C@H]1[C@@H](O)[C@@H](CO)O[C@H]12
active: Potency [1] 0.372 µM | Potency [2] 11.8 µM | Potency [3] 0.611 µM | Potency [4] 11.8 µM | Potency [10] 9.35 µM | Potency [8] 3.32 µM
inactive: Potency [5] | Potency [6]

O=C(O)C=Cc1ccc(Cn2ccnc2)cc1
inactive: Potency [1] | Potency [2] | Potency [3] | Potency [4] | Potency [5] | Potency [6] | Potency [7] | Potency [10] | Potency [9]

COc1ccc(CCC(=O)c2c(O)cc(O[C@@H]3O[C@H](CO)[C@@H](O)[C@H](O)[C@@H]3O[C@@H]3O[C@@H](C)[C@H](O)[C@@H](O)[C@@H]3O)cc2O)cc1O
active: Potency [1] 9.35 µM | Potency [2] 3.32 µM | Potency [7] 13.6 µM
inactive: Potency [3] | Potency [4] | Potency [5] | Potency [6] | Potency [8] | Potency [9]

CC(=O)N[C@@H]1[C@H](O[C@@H]2c3ccc(c(Cl)c3)Oc3cc4cc(c3O[C@H]3O[C@H](CO)[C@@H](O)[C@H](O)[C@H]3NC(=O)CCCCCCCC(C)C)Oc3ccc(cc3Cl)C[C@H]3NC(=O)[C@H](N)c5ccc(O)c(c5)Oc5cc(O)cc(c5)[C@H](NC3=O)C(=O)N[C@H]4C(=O)N[C@H]3C(=O)N[C@@H]2C(=O)N[C@@H](C(=O)O)c2cc(O)cc(O[C@H]4O[C@H](CO)[C@@H](O)[C@H](O)[C@H]4O)c2-c2cc3ccc2O)O[C@H](CO)[C@@H](O)[C@@H]1O
inactive: Potency [1] | Potency [2] | Potency [3] | Potency [4] | Potency [5] | Potency [6] | Potency [7] | Potency [10] | Potency [8] | Potency [9]

CCN1CCN(C(=O)N[C@H](C(=O)N[C@@H]2C(=O)N3C(C(=O)O)=C(CSc4nnnn4C)CS[C@@H]23)c2ccc(O)cc2)C(=O)C1=O
inactive: activity change, negative = cytotoxic [1] 6.36% [at 9.22 µM] | activity change, negative = cytotoxic [2] -14.8% [at 9.22 µM] | activity change, negative = cytotoxic [3] 17.1% [at 11.5 µM] | activity change, negative = cytotoxic [4] 14.5% [at 9.22 µM] | activity change, negative = cytotoxic [5] 20.8% [at 9.22 µM] | activity change, negative = cytotoxic [6] 18.2% [at 9.22 µM] | activity change, negative = cytotoxic [10] 17.1% [at 9.22 µM] | activity change, negative = cytotoxic [8] -3.47% [at 9.22 µM] | activity change, negative = cytotoxic [9] 17.1% [at 11.5 µM]

COc1ccnc2[nH]cc(C(=O)C(=O)N3CCN(C(=O)c4ccccc4)C[C@@H]3C)c12
inactive: Potency [1] | Potency [2] | Potency [3] | Potency [4] | Potency [5] | Potency [6] | Potency [8] | Potency [9]

CC(C)OC(=O)[C@H](C)N[P@](=O)(OC[C@H]1O[C@@H](n2ccc(=O)[nH]c2=O)[C@](C)(F)[C@H]1O)Oc1ccccc1
inactive: Potency [1] | Potency [2] | Potency [3] | Potency [4] | Potency [5] | Potency [7] | Potency [10] | Potency [8] | Potency [9]

COc1cc(O)c2c(c1)C1OC1C[C@H](O)[C@H](O)C(=O)C=CC[C@H](C)OC2=O (stereo not given in full)
active: Potency [1] 5.9 µM | Potency [2] 2.35 µM | Potency [3] 19.3 µM | Potency [4] 5.9 µM | Potency [5] 18.7 µM | Potency [6] 10.5 µM | Potency [7] 6.07 µM | Potency [8] 5.26 µM | Potency [9] 13.7 µM

O=C1CSC(=O)N1C(CCc1ccncc1)COc1ccc(-c2cccc([N+](=O)[O-])c2)cc1 (stereo not given)
inactive: Potency [5] | Potency [6]
active: Potency [1] 7.43 µM | Potency [2] 10.5 µM | Potency [3] 15.3 µM | Potency [4] 18.7 µM | Potency [7] 4.82 µM | Potency [8] 14.8 µM
